Measured values reported in PubChem BioAssay AID778 (Sanford-Burnham Center for Chemical Genomics, 2007).
In all, about 96,000 compounds went through this assay and about 20,000 (21%) were called active. Only a sample is shown. Values without a mark were called inactive.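 The calls were made as follows: active = CYP2C19 inhibition above a set limit at 5 µM in the primary screen (cut at about 50% in these data); inactive = the rest.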

These compounds were tested against Cytochrome P450 2C19 (Homo sapiens) (UniProt P33261) (assay: blockers of cytochrome P450 2C19 activity – biochemical, luminescence, ADME assay, primary screen (AID 778;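 also: plate controls were negative control wells for no effect and 2.5 mM tranylcypromine positive control for full effect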)). Settings: CYP2C19 Supersomes, luciferin-H EGE luminescence, 30 min; at 5 µM; hits give high values.
Chain of Cytochrome P450 2C19 (Homo sapiens) (P33261 whole entry, looked up): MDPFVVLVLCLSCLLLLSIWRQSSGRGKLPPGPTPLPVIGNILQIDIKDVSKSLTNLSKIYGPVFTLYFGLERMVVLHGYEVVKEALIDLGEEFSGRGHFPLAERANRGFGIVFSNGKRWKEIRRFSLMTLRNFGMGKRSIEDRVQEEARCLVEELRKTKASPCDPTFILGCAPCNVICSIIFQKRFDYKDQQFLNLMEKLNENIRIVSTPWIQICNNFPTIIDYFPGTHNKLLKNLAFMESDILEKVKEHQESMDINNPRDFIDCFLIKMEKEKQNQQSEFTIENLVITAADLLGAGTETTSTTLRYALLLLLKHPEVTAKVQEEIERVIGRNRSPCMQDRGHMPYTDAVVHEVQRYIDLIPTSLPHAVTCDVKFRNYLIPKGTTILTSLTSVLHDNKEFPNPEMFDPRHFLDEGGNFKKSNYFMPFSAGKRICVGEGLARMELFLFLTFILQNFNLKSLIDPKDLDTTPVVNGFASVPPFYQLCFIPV

SMILES	inhibition
CCC(C(=O)N1CCOCC1)n1c(C(=O)OC)cc2occc21 (stereo not drawn)	35.4%
CN(Cc1nc2ccccc2c(=O)[nH]1)Cc1cc(=O)oc2ccc3ccccc3c12	2.9%
Cc1cc(C(=O)OCC(=O)Nc2ccc(F)c(F)c2)c(C)o1	95% (active)
CCN1CCN(CCCCOc2ccccc2F)CC1	2.6%
CCc1cc2c(N3CCN(c4nnc(CC)s4)CC3)ncnc2s1	52.3% (active)
CC1(C)CC(=O)C=C(NCc2ccncc2)C1	31.5%
Cn1nc(-c2ccccc2)c(-c2nc(-c3ccc(Cl)cc3)no2)c1Cl	-16.4%
COc1ccc(OCC(=O)NNC(=O)c2ccc(-c3ccccc3)cc2)cc1	-6%
COC(=O)c1cn(CC(=O)NCc2cccs2)c2ccccc12	71.1% (active)
CN1CCN(c2ccc([N+](=O)[O-])c(Sc3nc4ccccc4[nH]3)c2)CC1	33.8%
CCOc1cccc(NC(=O)CC#N)c1	-5.8%
Cc1onc(-c2ccccc2)c1C(=O)Nc1ccccc1C#N	86.7% (active)
CC(c1ccccn1)N(CCN(C)C)C(=S)Nc1ccccc1F (stereo not drawn)	13.7%
C#CC(C)(C)NC(=O)CSc1nc2c(c(=O)n(C)c(=O)n2C)n1CCCC	-7.1%
COC(=O)CCNc1ccc2c(c1)OCCO2	24.9%
O=C(NCC1CCC(C(=O)O)CC1)OCc1ccccc1 (stereo not drawn)	2.9%
NC(=O)COc1ccc2c3c(c(=O)oc2c1)CCCCC3	-3.8%
CCN(CC)S(=O)(=O)N1CCC(C(=O)NC(C)CCc2ccccc2)CC1 (stereo not drawn)	-8.4%
Cn1sc(NC(=O)c2ccccc2)nc1=O	0.2%
Cc1cc(Cl)c(S(=O)(=O)Nc2ccc3c(c2)OCCO3)cc1OCC(N)=O	15.3%
c1ccc(-c2[nH]ncc2-c2nc3ccccc3[nH]2)cc1	31.2%
O=C(Nc1cccc(-c2nc3ncccc3o2)c1)c1ccco1	5.2%
Fc1ccc(-c2nnc(CSc3nnc(-c4ccc5c(c4)OCO5)o3)o2)cc1	-7.5%
Cc1nc(NC(=O)CN(C)S(=O)(=O)c2ccc(Cl)cc2)sc1C	62.6% (active)

SMILES	inhibition
Cc1ccc(C(C(=O)NCc2ccco2)N(CC2CCCO2)C(=O)Cn2nnc3ccccc32)cc1 (stereo not drawn)	17.2%
O=C(Nc1ccccc1Cl)O/N=C(/c1ccccc1)c1ccccn1	21.3%
CN1C(=O)CC(N2CCN(c3ccccn3)CC2)C1=O (stereo not drawn)	17.8%
COc1ccc(S(=O)(=O)N2CCN(C(=O)c3cccs3)CC2)cc1OC	43.6%
N#CC1=C(N)Oc2cc(O)ccc2C1C1CCCCC1 (stereo not drawn)	35.8%
CCOc1ccc(NC(=O)Nc2ccc(N(C)C(C)=O)cc2)cc1	-7.4%
N#Cc1ccc(OCCN2C(=O)NC3(CCSC3)C2=O)cc1 (stereo not drawn)	-8.7%
Cn1c(=O)c2c(nc(OCc3cccnc3)n2Cc2ccccc2)n(C)c1=O	16.8%
CC(C)C1N=C2c3ccccc3N=C(SCC(=O)c3ccc(O)c(O)c3)N2C1=O (stereo not drawn)	16.6%
CSc1nc2ccc(S(=O)(=O)N3CCc4ccccc43)cc2s1	47.8%
COc1cc(/C=N/O)cc(Br)c1OS(=O)(=O)c1ccc(C)cc1	73.4% (active)
CCn1c(SCC(=O)Nc2nc(C)cs2)nnc1C(C)NC(=O)c1ccccc1 (stereo not drawn)	8.1%
O=C1c2ccccc2C(O)N1Cc1ccccc1Cl (stereo not drawn)	80.7% (active)
c1ccc2c(CSCc3nc4ccccc4[nH]3)cccc2c1	89.3% (active)
CCOC(=O)N1CCN(C(=O)c2nn(-c3ccc(C)cc3)c(=O)c3c2c2ccccc2n3C)CC1	-2.9%
COc1ccccc1CSc1nc2ccccc2[nH]1	51.7% (active)
Cc1ccc(N2CCN(c3ccc(C)cc3)C2c2ccccn2)cc1	27.1%
CCc1cc(Br)ccc1NC(=O)C1CCCO1 (stereo not drawn)	30.5%
COc1ccc(OCC(=O)N2CCN(C(=O)COc3ccccc3)CC2)cc1	19.3%
CCCCSc1nc2c(c(=O)n1CC)SC(C)C2 (stereo not drawn)	42%
COc1ccc(NC(=O)C(NC(C)=O)C(=O)NCc2ccccc2Cl)cc1 (stereo not drawn)	12.9%
N#CC1=C(N)N(c2ccc(F)cc2)C(=O)C1	-22.3%
Cc1c(-c2ccccc2)cn2c1-c1ccc(C)n1CC2	1.7%
CCOc1ccc(CN(Cc2ccco2)C(c2cccs2)c2nnnn2C(C)(C)C)cc1 (stereo not drawn)	47.8%
